PubChem BioAssay AID1159580 (chemical genetic matrix, 2015)
About 2,000 (36%) of roughly 5,500 compounds were called active. About 18% were inconclusive and are not listed. Rule as the data show it: active = normalized growth mostly below about 0.91 (no sharp cut-off); inconclusive = no clear call, values can overlap the other calls; inactive = mostly above about 0.92. The list shows a part of the results.

Experiment: chemical genetic growth profiling, strain panel (AID 1159580);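 also: tested at 20 µM; growth read once vehicle control cultures reached saturation at 30 °C; 1 = growth at the plate median or of vehicle wells; lower values mean less growth of the strain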
Conditions: S. cerevisiae deletion strains, growth OD

Measured: normalized growth

Nc1ccc(C(=O)O)c(O)c1 (tested in a mixture with another compound)
inactive: locus YBR021W, strain FUR4, stronger effect = lower value 1 | locus YBR229C, strain ROT2, stronger effect = lower value 0.988 | locus YCL029C, strain bik1, stronger effect = lower value 0.993 | locus YDL035C, strain GPR1, stronger effect = lower value 0.989 | locus YDL074C, strain BRE1, stronger effect = lower value 1.01 | locus YDL101C, strain DUN1, stronger effect = lower value 0.995 | locus YDL134C, strain PPH21, stronger effect = lower value 0.994 | locus YDL185W, strain tfp1, stronger effect = lower value 0.993 | locus YDL192W, strain arf1, stronger effect = lower value 0.988 | locus YDR101C, strain arx1, stronger effect = lower value 1.02 | locus YDR162C, strain NBP2, stronger effect = lower value 0.995 | locus YDR318W, strain mcm21, stronger effect = lower value 0.992 | locus YDR388W, stronger effect = lower value 0.981 | locus YDR502C, strain sam2, stronger effect = lower value 1.02 | locus YEL061C, strain CIN8, stronger effect = lower value 0.994 | locus YER110C, stronger effect = lower value 0.976 | locus YER155C, strain BEM2, stronger effect = lower value 0.999 | locus YER167W, strain BCK2, stronger effect = lower value 0.985 | locus YGL078C, strain dbp3, stronger effect = lower value 0.992 | locus YGL086W, strain mad1, stronger effect = lower value 1.03 | locus YGL248W, strain PDE1, stronger effect = lower value 0.994 | locus YGR135W, strain pre9, stronger effect = lower value 0.945 | locus YGR252W, strain gcn5, stronger effect = lower value 0.963 | locus YHR030C, strain SLT2, stronger effect = lower value 0.993 | locus YHR079C, strain IRE1 (second series), stronger effect = lower value 0.98 | locus YHR094C, strain hxt1, stronger effect = lower value 0.977 | locus YHR129C, strain ARP1, stronger effect = lower value 0.998 | locus YHR200W, strain rpn10, stronger effect = lower value 0.988 | locus YIL066C, strain RNR3, stronger effect = lower value 0.996 | locus YIL073C, strain SPO22, stronger effect = lower value 1.01 | locus YIL125W, strain kgd1, stronger effect = lower value 0.988 | locus YIR030C, strain dcg1, stronger effect = lower value 0.979 | locus YJL095W, strain BCK1, stronger effect = lower value 1.02 | locus YJL134W, strain LCB3, stronger effect = lower value 0.994 | locus YJL168C, strain set2, stronger effect = lower value 0.976 | locus YJL187C, strain SWE1 (second series), stronger effect = lower value 1.01 | locus YJR043C, strain POL32, stronger effect = lower value 0.981 | locus YJR075W, strain HOC1, stronger effect = lower value 0.988 | locus YKL009W, strain mrt4, stronger effect = lower value 1 | locus YKL068W, stronger effect = lower value 0.992 | locus YKL085W, strain MDH1 (second series), stronger effect = lower value 0.984 | locus YKL085W, strain MDH1, stronger effect = lower value 0.984 | locus YKL190W, strain CNB1, stronger effect = lower value 0.998 | locus YKR001C, strain vps1, stronger effect = lower value 0.998 | locus YLR039C, strain RIC1, stronger effect = lower value 1.06 | locus YLR058C, strain SHM2, stronger effect = lower value 0.989 | locus YLR102C, strain apc9, stronger effect = lower value 0.983 | locus YLR262C, strain YPT6, stronger effect = lower value 1.02 | locus YLR268W, strain sec22, stronger effect = lower value 0.992 | locus YLR330W, strain CHS5, stronger effect = lower value 0.994 | locus YLR342W, strain FKS1 (second series), stronger effect = lower value 0.968 | locus YLR371W, strain rom2, stronger effect = lower value 0.977 | locus YLR418C, strain cdc73, stronger effect = lower value 0.957 | locus YML016C, strain PPZ1, stronger effect = lower value 0.99 | locus YML032C, strain rad52, stronger effect = lower value 0.994 | locus YML124C, strain tub3, stronger effect = lower value 0.989 | locus YMR078C, strain ctf18, stronger effect = lower value 0.978 | locus YMR223W, strain ubp8, stronger effect = lower value 0.964 | locus YMR307W, strain GAS1, stronger effect = lower value 0.909 | locus YNL067W, strain RPL9B, stronger effect = lower value 1.02 | locus YNL128W, strain TEP1, stronger effect = lower value 0.995 | locus YNL153C, strain GIM3, stronger effect = lower value 1.04 | locus YNL233W, strain BNI4, stronger effect = lower value 1.01 | locus YNL250W, strain rad50, stronger effect = lower value 0.981 | locus YNL271C, strain bni1, stronger effect = lower value 0.991 | locus YNL298W, strain CLA4, stronger effect = lower value 0.983 | locus YNL307C, strain MCK1, stronger effect = lower value 0.981 | locus YNR052C, strain pop2, stronger effect = lower value 0.991 | locus YOL006C, strain TOP1, stronger effect = lower value 1.08 | locus YOL012C, strain htz1 0.929 | locus YOL147C, strain pex11, stronger effect = lower value 0.988 | locus YOR061W, strain CKA2, stronger effect = lower value 0.993 | locus YOR069W, strain VPS5, stronger effect = lower value 0.988 | locus YOR136W, strain idh2, stronger effect = lower value 0.987 | locus YOR144C, strain elg1, stronger effect = lower value 0.977 | locus YOR184W, strain ser1, stronger effect = lower value 0.971 | locus YOR316C, strain cot1, stronger effect = lower value 0.986 | locus YPR119W, strain clb2, stronger effect = lower value 0.984 | locus YPR141C, strain kar3, stronger effect = lower value 0.984 | locus YPR163C, strain tif3, stronger effect = lower value 0.979 | locus YPR167C, strain met16, stronger effect = lower value 0.981 | strain wtn01, stronger effect = lower value 1.01
